Source: PubChem BioAssay (NCI)
This is part of a sample that, as a whole, favours compounds with a hit. Of some 83,000 tested, about 20% had one in any assay.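 The test compound was applied at a single concentration to cells in 96-well plates for 48 hours, and percent growth was recorded.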 Activity calls are given as the source filed them. How the source made its calls: active means growth percent below 10; inactive means the rest.

Key:
Test in all cases: NCI-60 one-dose screen, 48 h (100 = growth as untreated, 0 = no growth, -100 = all killed)
Details in all cases: 10 µM unless noted
[1] = test system: DU-145 prostate
[2] = test system: K-562 leukemia
[3] = test system: MALME-3M melanoma
[4] = test system: MDA-MB-231 breast
[5] = test system: RXF 393 renal
[6] = test system: SF-268 CNS
[7] = test system: SF-295 CNS
[8] = test system: SF-539 CNS
[9] = test system: UACC-257 melanoma
[10] = test system: M14 melanoma

Measured: growth

CC(C)N1CCN(Cc2ccc3c(NNC(=O)c4ccccc4)nc4cc(F)ccc4n23)CC1
inactive: [1] 30.8% | [2] 15.7% | [3] 25% | [4] 43.1% | [5] 37.7% | [6] 24.1% | [7] 16.5% | [8] 10.5% | [9] 12.4%
active: [10] 6.58%

C/C(=N\NC(=O)c1ccccc1O)c1cccc(/C(C)=N/NC(=O)c2ccccc2O)n1
inactive: [1] 55.8% | [2] 57.2% | [3] 20.9% | [4] 52.7% | [5] 93.7% | [6] 31.8% | [9] 87.6% | [10] 48.6%
active: [7] 7.95% | [8] -24.4%

O=C1Nc2ccc(Br)cc2/C1=N/c1n[nH]c(=S)s1
inactive: [1] 106% | [2] 90.8% | [3] 107% | [4] 105% | [5] 109% | [6] 91.5% | [7] 101% | [8] 99.7% | [9] 99.6% | [10] 99.8%

CS(=O)(=O)Nc1cc(-c2ccc3ncnc(Nc4c(Cl)ccc5c4OCO5)c3c2)cnc1Cl
active: [1] 6.12% | [3] -29% | [4] 1.01% | [5] -45.8% | [6] -21.5% | [7] -29.8% | [8] -36.9% | [9] -3.47% | [10] -9.85%
inactive: [2] 13.6%

O=C(NCc1ccccc1)Nc1ccccc1CNc1nc(Nc2ccc(OCCN3CCCC3)cc2)ncc1Cl
inactive: [1] 78.4% | [2] 64.5% | [3] 90.7% | [4] 97% | [5] 79.4% | [6] 83.2% | [7] 95.5% | [8] 92.4% | [9] 102% | [10] 99.7%

COC(=O)CNC(=O)[C@H](Cc1ccccc1)NCc1ccncc1
inactive: [1] 105% | [2] 89.1% | [3] 95.7% | [4] 105% | [5] 112% | [6] 107% | [7] 99% | [8] 102% | [9] 84.4% | [10] 105%

CC[C@]12C=CCN3CC[C@@]4(c5cc(NC(=O)CCC(=O)OCc6cn(Cc7ccc(F)cc7)nn6)c(OC)cc5N(C)[C@H]4[C@@](O)(C(=O)OC)[C@@H]1OC(C)=O)[C@@H]32
inactive: [1] 104% | [2] 99.8% | [3] 99.5% | [4] 98.9% | [5] 103% | [6] 95.7% | [7] 103% | [8] 96.9% | [9] 102% | [10] 103%

COc1cc(N2C(=O)[C@H](O)C2c2ccc(SC)cc2)cc(OC)c1OC (stereo not given in full)
active: [1] 3.72% | [2] 5.68% | [10] 6.4%
inactive: [3] 71.7% | [4] 30.3% | [5] 15.3% | [6] 28.1% | [7] 10.1% | [8] 16.3% | [9] 42.1%

COc1ccc2cc(C(=O)c3coc4ccc(O)cc34)ccc2c1
inactive: [1] 99.6% | [2] 81.6% | [3] 92.1% | [4] 95% | [5] 115% | [6] 90.1% | [7] 105% | [8] 93.7% | [9] 103% | [10] 108%

Cc1ccc(-c2cc(-c3ccc(Cl)cc3)nc(NC(=O)c3cccnc3)n2)cc1
inactive: [1] 106% | [2] 87.6% | [3] 111% | [4] 91.3% | [5] 94.1% | [6] 97.6% | [7] 103% | [8] 106% | [9] 121% | [10] 109%

CNc1nc(S(=O)c2ccc(C#N)cc2)nc2ccccc12 (stereo not given)
inactive: [1] 40.6% | [2] 24.9% | [3] 54.8% | [4] 54.8% | [5] 62.9% | [6] 87.8% | [7] 99.5% | [8] 92% | [9] 85.3% | [10] 71.5%
